According to the supplement of paper PMC6555819:

Columns and labels:
Assay in all cases: PBM binding z-score (relative to random genomic background probes); higher = stronger binding; sequences stand for … in GC…GCGATTGACAGCGTAGAATGAAGG
[1] = test system: FXR:RXRa (NR concentration 270 nM, RXRa partner concentration 90 nM)
Summary of the method: (§1)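 On custom Agilent 4×180K arrays, double-stranded probes with 34-nt variable regions carried direct-repeat seeds, single-nucleotide variants, half-site ablations or random human genomic background. Ligand-free nuclear receptor dimers were applied for 1 h, and binding was read with antibodies against each partner (one per run). Binding z-scores come from regression-normalized fluorescence, with the random background probes as reference.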

[2] = test system: LXRa:RXRa (NR concentration 270 nM, RXRa partner concentration 90 nM)
Summary of the method: as §1

[3] = test system: LXRa homodimer (NR concentration 270 nM)
Summary of the method: as §1

[4] = test system: LXRb:RXRa (NR concentration 270 nM, RXRa partner concentration 90 nM)
Summary of the method: as §1

[5] = test system: LXRb homodimer (NR concentration 270 nM)
Summary of the method: as §1

[6] = test system: PPARa:RXRa (NR concentration 270 nM, RXRa partner concentration 90 nM)
Summary of the method: as §1

[7] = test system: PPARg:RXRa (NR concentration 180 nM, RXRa partner concentration 90 nM)
Summary of the method: as §1

[8] = test system: PPARg:RXRa 270nM:90nM, anti-RXR (NR concentration 270 nM, RXRa partner concentration 90 nM)
Summary of the method: as §1

[9] = test system: PPARg:RXRa 30nM:10nM, anti-RXR (NR concentration 30 nM, RXRa partner concentration 10 nM)
Summary of the method: as §1

[10] = test system: PPARg:RXRa 90nM:30nM, anti-RXR (NR concentration 90 nM, RXRa partner concentration 30 nM)
Summary of the method: as §1

[11] = test system: PPARg:RXRa DBDmut IVT, anti-RXR (DBD mutation: RXRa K156A/R161A, NR concentration 270 nM, RXRa partner concentration 90 nM)
Summary of the method: as §1

[12] = test system: PPARg:RXRa IVT, anti-PPARg (NR concentration 270 nM, RXRa partner concentration 90 nM)
Summary of the method: as §1

[13] = test system: PPARg DBDmut:RXRa IVT, anti-PPARg (DBD mutation: PPARg1 K132A/R137A, NR concentration 270 nM, RXRa partner concentration 90 nM)
Summary of the method: as §1

[14] = test system: PPARg DBDmut IVT, anti-PPARg (DBD mutation: PPARg1 K132A/R137A, NR concentration 270 nM)
Summary of the method: as §1

[15] = test system: PPARg homodimer (NR concentration 180 nM)
Summary of the method: as §1

[16] = test system: PXR:RXRa (NR concentration 270 nM, RXRa partner concentration 90 nM)
Summary of the method: as §1

[17] = test system: PXR homodimer (NR concentration 270 nM)
Summary of the method: as §1

[18] = test system: RARa:RXR (NR concentration 270 nM, RXRa partner concentration 90 nM)
Summary of the method: as §1

[19] = test system: RARa homodimer (NR concentration 270 nM)
Summary of the method: as §1

[20] = test system: RARb:RXRa (NR concentration 270 nM, RXRa partner concentration 90 nM)
Summary of the method: as §1

Sequence | PBM binding z-score [1] | PBM binding z-score [2] | PBM binding z-score [3] | PBM binding z-score [4] | PBM binding z-score [5] | PBM binding z-score [6] | PBM binding z-score [7] | PBM binding z-score [8] | PBM binding z-score [9] | PBM binding z-score [10] | PBM binding z-score [11] | PBM binding z-score [12] | PBM binding z-score [13] | PBM binding z-score [14] | PBM binding z-score [15] | PBM binding z-score [16] | PBM binding z-score [17] | PBM binding z-score [18] | PBM binding z-score [19] | PBM binding z-score [20]
TCGAGTAAGTTACCAATGGGGCATTCAGCTTTCT | -0.407 | -0.177 | -0.53 | 0.203 | -0.792 | 0.13 | -0.296 | 0.61 | 0.958 | 0.917 | 0.719 | -0.101 | -0.374 | -1.05 | -0.441 | 0.0133 | -0.765 | 0.11 | -0.447 | -0.0716
CCTTACGGGTCACTGACAGGTTCTAGCATTTGGA | 4.75 | 3.1 | 0.00693 | 2.9 | 0.128 | 4.77 | 3.89 | 4.02 | 1.11 | 2.83 | 3.31 | 3.38 | 0.541 | -0.487 | 1.98 | 2.71 | -0.239 | 3.46 | 0.459 | 3.63
CCGACTGGGGCAAGGTTACCATCACGCACAGCCA | 0.162 | 0.447 | -0.106 | 0.674 | -1.14 | 1.79 | 2.72 | 3.61 | 0.851 | 2.78 | 3.35 | 3.48 | -0.952 | -0.665 | 0.946 | 0.175 | 0.0478 | 0.822 | -0.0498 | 1.5
ATCGAAAGGTGGAGGTGAGTATAGAGAAAGGGAA | 0.433 | 0.583 | -0.00361 | 0.504 | 0.617 | 0.622 | 0.263 | 0.302 | 0.265 | 0.243 | -0.413 | 0.772 | -0.138 | -0.168 | 0.613 | 0.147 | 0.659 | 0.0317 | 1.06 | 1.28
ATCTCTAGGTTAGACTCAGTTCAGTGAAGAACGC | 1 | 1.74 | 1.7 | 1.12 | 1.27 | 0.772 | 0.251 | 0.742 | 0.423 | 0.508 | 3.38 | 2.14 | 1.55 | 1.36 | 1.63 | 2.69 | 2.69 | 1.13 | 2.42 | 1.53
TAGACTAGGTCATGCGGGCCAGTATAGTGTCGGC | 3.22 | 2.34 | 0.304 | 1.15 | 0.173 | 3.96 | 5.48 | 4.65 | 2.34 | 3.95 | 5.86 | 6.59 | 1.88 | 2.4 | 0.793 | 1.06 | -0.131 | 1.67 | -0.228 | 3.55
AATACAGGGTCACTAGCCCAGAGTAGGTACGAAT | 5.41 | 4.89 | 1.13 | 3.8 | 0.946 | 5.41 | 5.91 | 5.2 | 2.09 | 4.01 | 2.81 | 4.3 | 1.88 | 0.703 | 2.29 | 2.92 | 0.113 | 3.64 | 1.11 | 4.08
TAGCCTAGGTCATTGGCCAGTATACCACGCGAAC | 4.93 | 3.34 | 0.738 | 2.61 | 0.254 | 3.41 | 2.4 | 2.49 | 0.453 | 1.44 | 1.38 | 2.72 | 0.244 | -0.771 | 1.49 | 1.56 | -0.368 | 2.16 | -0.259 | 3.57
CGAACTAGGTCAGAACAGGACAGCGAAGGATGAT | 1.13 | 0.841 | -0.226 | 0.393 | -0.43 | 3.3 | 5.21 | 4.4 | 1.79 | 3.38 | 6.88 | 7.17 | 2.58 | 2.2 | 1.18 | 0.861 | -0.18 | 1.86 | 0.0245 | 2.88
CCTTCCGGGTCAAGGTTATAGCACGGGTGGTACG | 5.06 | 3.34 | 0.142 | 2.85 | 0.13 | 4.95 | 5.1 | 5.24 | 2.15 | 4.32 | 2.99 | 4.69 | 0.688 | 0.0375 | 2.1 | 3.7 | 0.341 | 4.25 | 0.928 | 4.1
CCTAGGAGGCCAGGGTCACTCAAGCATTTCGCTT | 1.76 | 1.21 | -0.383 | 1.7 | -1.15 | 3 | 0.95 | 1.71 | -0.259 | 0.653 | 0.19 | 1.11 | -0.773 | -1.85 | 1.09 | 2.28 | -0.346 | 2.55 | -0.732 | 2.67
CGTCAAAATTCAAGGTAACGTAACAGAAAGCAGC | 0.068 | -0.273 | 0.242 | 0.13 | 0.187 | 0.331 | 0.678 | 0.108 | 0.0221 | 0.028 | 0.000306 | 0.704 | 0.815 | 0.761 | 0.474 | -0.0296 | 0.268 | 0.363 | 0.932 | 0.208
ATATGTAGGTTAGCTGGGGTCTTTCAGACTAGGC | 1.74 | 0.766 | 0.231 | 1.6 | 0.737 | 2.65 | 2.84 | 2.65 | 0.594 | 1.91 | 6.49 | 5.47 | 0.793 | 0.845 | 0.937 | 1.68 | 0.227 | 0.915 | 0.444 | 0.946
ATCGAAAGGTTGAAGGTGAGTATACCCACCCGAA | 0.788 | 1.06 | -0.269 | 0.741 | 0.0854 | 2.36 | 1.68 | 1.92 | 0.761 | 1.52 | -0.526 | 0.764 | 0.619 | 0.928 | 0.699 | 1.06 | -0.0881 | 1.79 | 0.177 | 1.66
AGCTCTAGGTAAAGTTCAGTGAAAGATCGATAGA | 0.591 | 1.3 | 0.886 | 0.579 | -0.0933 | 1.83 | 1.55 | 2.93 | 0.866 | 2.37 | 2.67 | 1.47 | 0.472 | 0.107 | 0.759 | 1.27 | 1.19 | 0.896 | 0.442 | 2.67
TCAAGTTGGTCAAAGGTCACACACTCGAAATGCG | 6.18 | 5.75 | 3.72 | 5.56 | 1.33 | 6.41 | 11.2 | 9.6 | 10 | 10.6 | 3.5 | 6.22 | 1.33 | 1.21 | 5.18 | 5.91 | 1.87 | 7.41 | 2.74 | 5.12
TCATATAGGTAATACAGGTTAAAGTCGGCATCTA | 1.72 | 2.72 | 2.2 | 1.82 | 0.603 | 2.28 | 1.93 | 2.74 | 4.37 | 3.53 | 4.34 | 3.27 | 1.19 | 1.83 | 1.52 | 1.32 | 0.749 | 1.97 | 1.97 | 0.992
TTACCACGGTGAAAGGTCGTTGATGCACGCCTTG | 1.82 | 1.94 | 0.347 | 1.79 | -0.318 | 4.03 | 6.35 | 6.53 | 5.02 | 6.87 | 0.591 | 3.21 | 0.23 | 0.773 | 1.78 | 2.43 | 0.446 | 2.56 | 0.421 | 1.94
